Screening data deposited in PubChem by several laboratories.
A selection: hits, their analogues and other compounds. The true share with any hit is near 1.7%.
TLR4 MyD88 comp = blocks binding of human TLR4 to MyD88 | O00206+Q99836 | HeLa CL3-4 TLR4/MyD88 BLA complementation, FRET ratio | inhibition, % at 8.4 µM | hit rate 0.18% among 200,000; in the data active = inhibition above about 25%;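 also: 0% = vehicle and 100% = reference inhibitor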
Myeloid diff 2 = compounds promoting myeloid differentiation; ER-HoxA9 myeloid progenitors, lysozyme-GFP differentiation, flow cytometry; hit rate 1% among 360,000; AID 624256; calls only at 10 µM;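 active = normalized GFP-positive differentiation at or above the plate's own cutoff, the solvent-only control mean plus 3 SD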;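 also: cells exposed to compound for four days before flow analysis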
ABCB6 inh MLPCN = inhibitors of human ABC transporter ABCB6. K562-ABCB6 porphyrin accumulation, flow cytometry, 1 h; active compounds read low. fluorescence ratio to DMSO, % at 10 µM. hit rate 0.19% among 360,000. AID 602162. Q9NP58;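 active = fluorescence ratio to DMSO below 75%, the collection mean minus 3 SD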;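 also: signal is porphyrin accumulated inside mitochondria; 100% equals median channel fluorescence of DMSO control wells; lower ratio means ABCB6 inhibition with less porphyrin fluorescence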
NOD2-RIPK2 inh = inhibitors of human NOD2-RIPK2 interaction; AID 624267; CHO BLA complementation NOD2-RIPK2, CCF4 ratio; hit rate 0.38% among 360,000; inhibition, % at 4.98 µM; in the data active = inhibition above about 21%;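 also: 0% = vehicle only and 100% = reference blocker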
Target sequence (O43353 whole entry, looked up): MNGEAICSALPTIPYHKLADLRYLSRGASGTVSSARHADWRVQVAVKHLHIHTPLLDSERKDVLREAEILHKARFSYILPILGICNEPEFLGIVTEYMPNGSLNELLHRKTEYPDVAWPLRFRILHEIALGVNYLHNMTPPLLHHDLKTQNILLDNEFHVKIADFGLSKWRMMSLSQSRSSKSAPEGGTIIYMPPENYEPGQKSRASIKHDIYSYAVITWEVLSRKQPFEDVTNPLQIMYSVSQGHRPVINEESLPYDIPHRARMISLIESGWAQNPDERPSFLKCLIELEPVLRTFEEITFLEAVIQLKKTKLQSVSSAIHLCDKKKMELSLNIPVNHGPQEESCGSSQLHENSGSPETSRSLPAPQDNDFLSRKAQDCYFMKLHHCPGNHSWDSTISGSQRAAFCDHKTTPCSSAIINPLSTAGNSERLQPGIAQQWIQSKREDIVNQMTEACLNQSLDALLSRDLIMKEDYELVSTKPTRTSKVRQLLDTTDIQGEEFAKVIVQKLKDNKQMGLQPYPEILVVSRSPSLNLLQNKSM
TLR9-MyD88 inh = blocks human TLR9 binding to MyD88; Q9NR96+Q99836; CHO BLA complementation TLR9-MyD88, CCF4 FRET ratio; inhibition, % at 4.98 µM; hit rate 0.21% among 340,000;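 active = inhibition above the mean over all tested compounds plus 3 SD, cut at about 21% in these data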;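 also: 0% = DMSO only wells and 100% = clavulanate BLA inhibitor control wells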
Myeloid diff CP1 = promotes myeloid progenitor differentiation | shares compounds with Myeloid diff 2 | ER-HoxA9 myeloid progenitors, GFP/Mac1 double-positive flow | calls only | hit rate 2% among 2,300 | AID 651706;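 active = share of green or green-and-red cells above 9 and 9% in run 1 or 4 and 3% in run 2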
GFP autofluor = counter-screen for myeloid differentiation promoters: compound fluorescence; shares compounds with Myeloid diff 2; ER-HoxA9 myeloid progenitors, no estrogen, GFP autofluorescence flow cytometry; vehicle wells 0%, positive control 100%; fluorescence response, % (no concentration beside the values); hit rate 7.4% among 2,300;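 active = over 5% cells positive for green fluorescent reporter, or over 2% positive for both it and APC stain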;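 also: range taken on the double positive population between DMSO and positive control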
An asterisk follows results filed as active; i = inactive; ? = inconclusive; . = no result given; + = active, no number.

SMILES	TLR4 MyD88 comp	Myeloid diff 2	ABCB6 inh MLPCN	NOD2-RIPK2 inh	TLR9-MyD88 inh	Myeloid diff CP1	GFP autofluor
Cc1cc(C(=O)COc2ccc(C#N)cc2)c(C)n1CC1CCCO1 (centres undefined)	.	i	91.0	-8.5	.	.	.
Cc1ccc(CNS(=O)(=O)c2ccc(CN3C(=O)c4cccnc4C3=O)cc2)o1	.	?	96.0	-4.5	-11.6	.	.
O=c1[nH][nH]cc1C=Nc1ccccc1O	1.4	+	68.0*	3.1	5.6	+	0.0
CC(Oc1ccccc1)C(=O)Nc1cc(Cl)ccc1-n1cncn1 (centres undefined)	.	i	101.0	3.2	-7.2	.	.
O=C(COc1cccc2c1CCN(Cc1ccc(Br)cc1)C2=O)NCc1ccco1	2.2	i	95.0	4.5	15.3	.	.
CN(CCc1ccccn1)Cc1ccc(Cl)c(Cl)c1	.	i	99.0	-0.2	-11.9	.	.
COc1ccc(CC(N)c2csc(NC(=O)c3cc(C(C)(C)C)nn3Cc3ccccc3)n2)cc1 (centres undefined)	.	+	95.0	2.8	.	i	0.0
O=C(N/N=C/c1ccccn1)c1cc(-c2ccc3ccccc3c2)n[nH]1	-1.2	i	103.0	11.9	-2.6	i	0.5
COc1cccc(CNC(=O)CCC2CCCN(C(=O)c3ccc(C)nc3)C2)c1 (centres undefined)	-1.7	+	103.0	8.0	0.8	i	0.0
CC1CCc2sc(C(=O)NN=C3CCCC3)cc2C1 (centres undefined)	.	+	101.0	2.8	6.3	i	0.2
CSCCC(NS(=O)(=O)c1cccc(C(F)(F)F)c1)C(=O)N(C)CCOc1ccc(Cl)cc1 (centres undefined)	.	i	97.0	-4.2	-1.4	.	.
CC1(C)O[C@@H]2C[C@H]3[C@@H]4C[C@H](F)C5=CC(=O)CC[C@]5(C)[C@H]4[C@@H](O)C[C@]3(C)[C@]2(C(=O)CO)O1	2.2	i	105.0	-10.4	2.5	i	0.4
COc1ccc(Cn2cc(CN3CCc4onc(-c5ccc(Br)cc5)c4C3=O)nn2)cc1	.	i	.	-6.3	.	.	.
O=S(=O)(c1ccc2ccccc2c1)N1CCN(c2ccc(O)cc2)CC1	.	+	102.0	-12.9	-15.5	i	0.0
COc1ccc2c(c1OC)CN1CCc3cc4c(cc3[C@@H]1[C@@H]2O)OCO4	-4.3	+	103.0	-6.4	-4.0	i	2.8
O=C(O)COc1ccc(C(=O)Cc2ccc3c(c2)OCCCO3)c(O)c1	-10.6	i	102.0	-6.3	-12.2	i	0.2
COc1ccc(NC(=O)C2CCN(S(=O)(=O)c3cccs3)CC2)cc1OC	.	i	89.0	1.6	-6.4	.	.
COc1ccc(OC)c(C(=O)c2coc3ccc(OCC(=O)O)cc23)c1	-9.3	i	96.0	-2.2	-4.4	.	.
N#Cc1ccsc1NC(=O)C1CC(=O)N(Cc2ccccc2)C1 (centres undefined)	.	i	100.0	2.3	6.8	i	0.3
Cc1ccc(S(=O)(=O)N2CCN(C(=O)CN3CCOCC3)C2c2ccccc2)cc1 (centres undefined)	-18.1	i	105.0	-10.8	-1.5	.	.
CC(Sc1n[nH]c(N)n1)C(=O)NC1CCCCC1C (centres undefined)	.	i	97.0	-11.7	9.8	.	.
CN1C(=O)N2CN(C3CCCCC3)CN3C(=O)N(C)C1C23 (centres undefined)	-5.1	i	105.0	-3.7	2.6	i	0.0
CSC[C@H]1CN(c2ccccc2)C(=O)[C@@H]1CC(=O)Nc1ccc(Br)cc1	.	i	101.0	0.9	-9.1	.	.
Cc1ccc(S(=O)(=O)/N=C(/Nc2ccc(O)c(C(=O)O)c2)c2ccccc2)cc1	.	i	97.0	-1.2	-14.1	.	.
O=C(CSc1nc2ccc(Cl)cc2[nH]1)c1c[nH]c2ccccc12	7.7	i	100.0	1.8	-8.2	.	.
C#CCCC/C(=C\C(=O)N(C)[C@H](C(=O)N(C)[C@H](C(=O)N(C)[C@H](C(=O)N(C)[C@H](C(N)=O)C(C)C)C(C)C)C(C)C)C(C)C)OC	.	i	98.0	-0.2	-8.9	i	0.0
Cc1ccc(S(=O)(=O)Nc2cccc(C(=O)NCc3cccnc3)c2)cc1F	.	i	106.0	8.3	0.4	i	0.0
CC(=O)Nc1cccc(-c2ccnc3c2CC(C)(C(=O)Nc2cccnc2)O3)c1 (centres undefined)	.	i	97.0	-2.2	.	.	.
